Bioassay records (PubChem)
The sample as a whole holds a higher share of hits than the screen did.
ROS inducer – ROS inducers in U2OS cancer cells, primary screen, cell-based, H2DCF-DA fluorescence; U2OS ROS induction; 46,000 tested, 2% active; ROS induction (% of piperlongumine), % at 10 µM; in the data active means ROS induction above about 79%, passing the limit was not always enough;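 further: 0% = DMSO vehicle median and 100% = reference compound median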
An asterisk follows results filed as active.

SMILES | ROS inducer
CC(C)NC(=O)N(C)C[C@@H]1Oc2ccc(NC(=O)Nc3ccc4c(c3)OCO4)cc2C(=O)N([C@H](C)CO)C[C@@H]1C | -2
C[C@H]1CN([C@@H](C)CO)C(=O)Cc2cc(NC(=O)Nc3ccc(C(F)(F)F)cc3)ccc2O[C@H]1CN(C)S(=O)(=O)c1ccc(F)cc1 | 7
CC1C2CC(C(S(=O)(=O)N3CCOCC3)C2=O)C1(C)C (centres undefined) | 115*
COc1ccc(C#Cc2cnc3c(c2)C(=O)N([C@H](C)CO)C[C@H](C)[C@H](CN(C)C(=O)Nc2c(C)noc2C)O3)cc1OC | 24
CN(C)c1ccc(/C=C2\C(=O)Nc3ccccc32)c2ccccc12 | -8
O=C(Oc1ccc(N(Cc2cccs2)C2=NS(=O)(=O)c3ccccc32)cc1)c1ccccc1 | 57
COc1ccc(C#Cc2ccc3c(c2)[C@]2(C(=O)N3)[C@H](C(=O)N3CCc4cc(OC)c(OC)cc4C3)[C@H]3C(=O)O[C@H](c4ccccc4)[C@H](c4ccccc4)N3[C@@H]2c2ccccc2OCCO)cc1 | 17
C[C@@H]1CN([C@H](C)CO)C(=O)Cc2cc(NS(=O)(=O)c3ccc(Cl)cc3)ccc2O[C@@H]1CN(C)Cc1ccc(C(F)(F)F)cc1 | 2
Cc1cc2nc(SCC(=O)NN)[nH]c2cc1C | -26
O=C(Nc1ccccc1)Nc1csc(-c2ccc(C(F)(F)F)cc2)n1 | -3
C[C@@H]1CN([C@H](C)CO)C(=O)c2cccc(NC(=O)NC3CCCCC3)c2O[C@H]1CN(C)C(=O)NC1CCCCC1 | -5
O=C(CSc1nnc(-c2ccc([N+](=O)[O-])cc2)n1-c1ccccc1)NC1CCCCC1 | 10
O=C(NCCNc1ncc(C(F)(F)F)cc1Cl)C(F)(F)Sc1ccccc1 | -5
C[C@H]1CN([C@@H](C)CO)C(=O)Cc2cc(NC(=O)Cn3cnnn3)ccc2O[C@H]1CN(C)C(=O)Nc1ccc(C(F)(F)F)cc1 | 13
CCOC(=O)CSc1ncc(-c2ccccc2)nn1 | -4
C[C@@H]1CN([C@@H](C)CO)C(=O)c2cccc(NS(=O)(=O)c3ccccc3)c2O[C@@H]1CN(C)C(=O)Nc1ccccc1 | 25
Cc1ccc(C(=O)CCC(=O)Nc2cccnc2)cc1C | -7
C[C@@H]1CN([C@H](C)CO)C(=O)Cc2cc(NC(=O)CCC(F)(F)F)ccc2O[C@H]1CN(C)Cc1ccc(Cl)c(Cl)c1 | 23
Cc1ccc(S(=O)(=O)N(C)C[C@@H]2Oc3ccc(NC(=O)Nc4ccc(C(F)(F)F)cc4)cc3CC(=O)N([C@@H](C)CO)C[C@@H]2C)cc1 | 98*
C[C@H]1CN([C@@H](C)CO)C(=O)CCCn2nncc2CO[C@H]1CN(C)C(=O)Nc1cccc(C(F)(F)F)c1 | 10
C[C@@H]1CCCCO[C@@H](CN(C)C(=O)Nc2ccc3c(c2)OCO3)[C@@H](C)CN([C@H](C)CO)C(=O)c2cc(NC(=O)NC3CCCCC3)ccc2O1 | 121*
Clc1ccc(CSc2ncccn2)cc1 | 94*
C[C@H](CO)N1C[C@H](C)[C@@H](CN(C)Cc2ccc(C(F)(F)F)cc2)Oc2ccc(NC(=O)Nc3ccc4c(c3)OCO4)cc2C1=O | 5
COc1ccc(S(=O)(=O)Nc2ccc3c(c2)CC(=O)N([C@H](C)CO)C[C@H](C)[C@H](CN(C)Cc2ccc(Oc4ccccc4)cc2)O3)cc1 | 26
CCC(C)NC(=O)c1ccc2c(Cl)c3c(nc2c1)CCC3 (centres undefined) | 42
SMILES | ROS inducer
CN(CCCn1cnc2c([nH]c3ccccc32)c1=O)C1CCCCC1 | 1
Cc1noc(C)c1S(=O)(=O)Nc1cccc2c1O[C@@H](CN(C)C(=O)Nc1ccc3c(c1)OCO3)[C@@H](C)CN([C@@H](C)CO)C2=O | -8
C[C@H](CO)N1C[C@H](C)[C@H](CN(C)C(=O)NC2CCCC2)Oc2ncc(-c3cccc(C(F)(F)F)c3)cc2C1=O | 122*
C[C@H](CO)N1C[C@H](C)[C@@H](CN(C)Cc2ccc(Oc3ccccc3)cc2)Oc2ccc(NC(=O)Cc3cn(C)c4ccccc34)cc2C1=O | 113*
O=C(Cc1noc2ccccc12)N1CCCC1 | -8
O=C(N/N=C/c1cc(F)ccc1O)c1ccccn1 | -1
Cc1ccc(S(=O)(=O)Nc2cccc3c2O[C@H](CN(C)S(=O)(=O)c2ccc(Cl)cc2)[C@@H](C)CN([C@@H](C)CO)C3=O)cc1 | -3
O=C(c1ccc(Cl)cc1)N1CCN(c2ccc([N+](=O)[O-])c(NCc3ccccn3)c2)CC1 | 5
C[C@H](CO)N1C[C@H](C)[C@H](CN(C)C(=O)NC2CCCCC2)Oc2ncc(/C=C/c3ccccc3)cc2C1=O | 109*
O=C(NCc1cccnc1)c1cnn2c(C(F)F)cc(C3CC3)nc12 | 18
C[C@H](CO)N1C[C@H](C)[C@H](CN(C)C(=O)Nc2cccc3ccccc23)Oc2ncc(-c3ccccc3)cc2C1=O | 30
COc1ccc(NC(=O)Nc2cccc3c2O[C@@H](CN(C)Cc2ccc(-c4ccccc4)cc2)[C@@H](C)CN([C@H](C)CO)C3=O)cc1 | 26
CCOC(=O)N1CC=C2C(C1)C(c1cccc(C(F)(F)F)c1)C(C#N)=C(N)C2(C#N)C#N (centres undefined) | 14
O=C(NO)c1cccc(C(=O)N/N=C/c2ccco2)c1 | -11
C[C@@H]1CN([C@@H](C)CO)C(=O)CCCn2nncc2CO[C@@H]1CN(C)C(=O)Nc1ccc(N2CCCCC2)cc1 | 83*
C[C@H](CO)N1C[C@H](C)[C@H](CN(C)C(=O)Nc2ccc3c(c2)OCO3)Oc2ccc(NC(=O)Nc3cccc4ccccc34)cc2C1=O | 79*
CCOC(=O)c1nnn2c1nc(SCc1ccc(F)cc1)c1ccccc12 | 59
CNC[C@@H]1Oc2ccc(NC(=O)Cn3cnnn3)cc2CC(=O)N([C@H](C)CO)C[C@H]1C | -5
C[C@@H]1CCCCO[C@H](CN(C)C(=O)c2ccccc2)[C@@H](C)CN([C@H](C)CO)C(=O)c2cc(NS(=O)(=O)c3cccs3)ccc2O1 | 9
COc1ccc(-n2c(SCCCN3C(=O)c4cccc5cccc(c45)C3=O)nnc2-c2ccncc2)cc1 | 88*
C[C@H]1CN([C@@H](C)CO)C(=O)c2cc(NC(=O)Nc3cccc4ccccc34)ccc2O[C@@H]1CN(C)C(=O)Nc1ccc2c(c1)OCO2 | -1
C[C@@H]1CCCCO[C@H](CN(C)C(=O)NC2CCCCC2)[C@@H](C)CN([C@H](C)CO)C(=O)c2cc(NS(=O)(=O)c3cccs3)ccc2O1 | 84*
C[C@@H]1CN([C@H](C)CO)C(=O)c2cccc(NC(=O)c3cnccn3)c2O[C@@H]1CN(C)Cc1ccc(C(=O)O)cc1 | -13
C=C1C(=O)O[C@H]2CC(C)C3CC[C@@]4(C)O[C@@]34CC12 (some centres undefined) | 14
C[C@@H]1CN([C@@H](C)CO)C(=O)CCCn2nncc2CO[C@H]1CN(C)C(=O)Nc1ccc(N2CCCCC2)cc1 | 16
SMILES | ROS inducer
C[C@@H]1CCCCO[C@@H](CN(C)C(=O)c2ccncc2)[C@@H](C)CN([C@H](C)CO)C(=O)c2cc(NC(=O)c3ccncc3)ccc2O1 | 21
CC(N[C@H](C)COc1ccccc1)[C@H](O)c1ccc(O)cc1 (some centres undefined) | -10
C[C@H]1CN([C@@H](C)CO)C(=O)c2cccc(NC(=O)Nc3ccc4c(c3)OCO4)c2O[C@@H]1CN(C)Cc1ccc(C(F)(F)F)cc1 | 70
C[C@@H]1CCCCO[C@H](CN(C)C(=O)c2ccncc2)[C@@H](C)CN([C@H](C)CO)C(=O)c2cc(NS(=O)(=O)c3ccc(F)cc3)ccc2O1 | -2
O=C(N/N=C/c1c(F)c(F)c(F)c(F)c1F)c1ccccn1 | 117*
CC(C)(C)OC(=O)Nc1ccc(/C=N/NC(=O)CCCCCCC(=O)Nc2ccccc2O)cc1 | 22
Cc1ccc(-c2nc3c(cnn3-c3ccccc3)c(=O)n2-c2cccc(C)c2)cc1 | 187*
CC(C)NC(=O)N(C)C[C@@H]1OCc2cn(nn2)CCCC(=O)N([C@H](C)CO)C[C@@H]1C | -5
c1cc(-c2nc3ccccc3s2)nc(-c2nc3ccccc3s2)c1 | -15
C[C@H]1CN([C@@H](C)CO)C(=O)Cc2cc(NC(=O)c3ccncc3)ccc2O[C@H]1CN(C)S(=O)(=O)c1ccc(Cl)cc1 | 14
C[C@H]1CN([C@@H](C)CO)C(=O)c2cc(NC(=O)Nc3cccc4ccccc34)ccc2O[C@H]1CN(C)S(=O)(=O)c1cn(C)cn1 | -4
O=C(O)c1c2c(nc3ccccc13)CSc1ccc(Cl)cc1-2 | -11
C[C@@H]1CN([C@H](C)CO)C(=O)c2cccc(NC(=O)C3CCOCC3)c2O[C@H]1CN(C)C(=O)Nc1ccccc1 | -8
C[C@H](CO)N1C[C@H](C)[C@@H](CN(C)Cc2ccc(C(F)(F)F)cc2)Oc2ccc(NC(=O)Nc3ccc(F)cc3)cc2C1=O | 21
CCCCN1Cc2c(n(CC(=O)c3ccc(OC)cc3)c3cc(-c4ccccc4)nn3c2=O)C1=O | 170*
